Holding throughout (details): mRNA level, 48 h; actives raise or lower the signal
Read-out in experiment [1]: CYP4A11 (gene 1579)
The experiment in a line: LTEA_HepaRG_CYP4A11: Life Technologies and Expression Analysis (LTEA) Assay for CYP4A11 using HepaRG (AID 2283486). In a few lines:
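Differentiated HepaRG cells, 48 h after plating, exposed in duplicate for 48 h to 8 half-log concentrations up to 100 uM in 0.5% DMSO in serum-free induction medium. CYP4A11 mRNA measured by TaqMan qRT-PCR, normalized to ACTB, GAPDH and POLR2A.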

Read-out in experiment [2]: Cytochrome P450 3A4 (Homo sapiens) (UniProt P08684)
The experiment in a line: LTEA_HepaRG_CYP3A4: Life Technologies and Expression Analysis (LTEA) Assay for CYP3A4 using HepaRG (AID 2283487). In a few lines:
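Differentiated HepaRG cells, plated 48 h, then dosed 48 h in serum-free induction medium with 0.5% DMSO, 8 half-log concentrations up to 100 uM, duplicate. CYP3A4 mRNA by qRT-PCR, normalized to ACTB/GAPDH/POLR2A; bidirectional fit versus DMSO.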

Read-out in experiment [3]: DNA damage-inducible transcript 3 (DDIT3), DDIT3 (gene 1649)
As to the kind of experiment: LTEA_HepaRG_DDIT3: Life Technologies and Expression Analysis (LTEA) Assay for DNA damage-inducible transcript 3 (DDIT3) using HepaRG (AID 2283488). In outline:
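DDIT3 transcript was quantified by qRT-PCR with ACTB/GAPDH/POLR2A normalization after 48 h chemical treatment of differentiated HepaRG cells in 0.5% DMSO. Dosing was eight-point, half-log, top 100 uM, duplicate wells. Curves fitted bidirectionally versus DMSO.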

Read-out in experiment [4]: Pro-epidermal growth factor (Homo sapiens) (UniProt P01133)
As to the kind of experiment: LTEA_HepaRG_EGF: Life Technologies and Expression Analysis (LTEA) Assay for Epidermal growth factor (EGF) using HepaRG (AID 2283489). In outline:
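HepaRG cells (~100,000/well, 48 h pre-culture) exposed in duplicate for 48 h in serum-free induction medium to 8 half-log concentrations up to 100 uM in 0.5% DMSO. EGF mRNA by qRT-PCR, normalized to ACTB/GAPDH/POLR2A; bidirectional fit versus DMSO.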

Read-out in experiment [5]: Early growth response protein 1 (EGR1) transcription factor, EGR1 (gene 1958)
The experiment in a line: LTEA_HepaRG_EGR1: Life Technologies and Expression Analysis (LTEA) Assay for Early growth response protein 1 (EGR1) transcription factor using HepaRG (AID 2283490). In outline: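 EGR1 transcript levels quantified by qRT-PCR (Fluidigm arrays) against three housekeeping genes after 48 h chemical exposure of HepaRG cells. Eight-point half-log series topping at 100 uM, 0.5% DMSO vehicle, analyzed for gain or loss.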

Read-out in experiment [6]: Ezrin (EZR), EZR (gene 7430)
As to the kind of experiment: LTEA_HepaRG_EZR: Life Technologies and Expression Analysis (LTEA) Assay for Ezrin (EZR) using HepaRG (AID 2283491). In a few lines:
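EZR transcript levels came from Fluidigm qRT-PCR and were normalized to three housekeeping genes after 48 h chemical exposure of HepaRG cells. Dosing used an 8-point half-log series with a 100 uM top concentration in 0.5% DMSO, tested in duplicate; both directions were fitted versus vehicle.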

Read-out in experiment [7]: Cytochrome P450 3A7 (Homo sapiens) (UniProt P24462)
The experiment in a line: LTEA_HepaRG_CYP3A7: Life Technologies and Expression Analysis (LTEA) Assay for CYP3A7 using HepaRG (AID 2283492). In outline: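 Differentiated HepaRG cells in serum-free induction medium exposed 48 h in duplicate to 8-point half-log series from 100 uM top in 0.5% DMSO. CYP3A7 mRNA by qRT-PCR, normalized to ACTB/GAPDH/POLR2A, bidirectional fit versus DMSO.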

Read-out in experiment [8]: CYP3A5 (gene 1577)
The experiment in a line: LTEA_HepaRG_CYP3A5: Life Technologies and Expression Analysis (LTEA) Assay for CYP3A5 using HepaRG (AID 2283493). In a few lines:
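mRNA levels were quantified by qRT-PCR on Fluidigm arrays and normalized to three housekeeping genes. Differentiated HepaRG cells received 48 h exposure (top 100 uM, half-log steps, 0.5% DMSO vehicle, duplicate); bidirectional fitting versus DMSO.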

Read-out in experiment [9]: Fatty Acid-Binding Protein 1 (FABP1), FABP1 (gene 2168)
The experiment in a line: LTEA_HepaRG_FABP1: Life Technologies and Expression Analysis (LTEA) Assay for Fatty Acid-Binding Protein 1 (FABP1) using HepaRG (AID 2283494). In a few lines: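 FABP1 expression by TaqMan qRT-PCR, normalised to three housekeeping genes, in HepaRG cells after 48 h chemical treatment. Eight-point half-log series topping at 100 uM in 0.5% DMSO, duplicates; gain or loss fitted relative to vehicle.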

Read-out in experiment [10]: Cytochrome P450 4A22 (Homo sapiens) (UniProt Q5TCH4)
The experiment in a line: LTEA_HepaRG_CYP4A22: Life Technologies and Expression Analysis (LTEA) Assay for Cytochrome P450 4A22 (CYP4A22) using HepaRG (AID 2283495). In a few lines:
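Differentiated HepaRG cells in serum-free induction medium exposed 48 h in duplicate to eight half-log concentrations up to 100 uM in 0.5% DMSO. CYP4A22 mRNA quantified by TaqMan qRT-PCR, normalized to ACTB, GAPDH and POLR2A; bidirectional fit versus DMSO.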

Active and inactive are the calls of the source. Rule for the calls: active = hit-call score of the fitted dose curve at least 0.9, where 1 is the maximum; inactive = score below 0.9.

A word on the AC50: it is the concentration at which the activity in the assay is half-maximal.

Chain of Cytochrome P450 3A7 (Homo sapiens) (P24462 whole entry, looked up): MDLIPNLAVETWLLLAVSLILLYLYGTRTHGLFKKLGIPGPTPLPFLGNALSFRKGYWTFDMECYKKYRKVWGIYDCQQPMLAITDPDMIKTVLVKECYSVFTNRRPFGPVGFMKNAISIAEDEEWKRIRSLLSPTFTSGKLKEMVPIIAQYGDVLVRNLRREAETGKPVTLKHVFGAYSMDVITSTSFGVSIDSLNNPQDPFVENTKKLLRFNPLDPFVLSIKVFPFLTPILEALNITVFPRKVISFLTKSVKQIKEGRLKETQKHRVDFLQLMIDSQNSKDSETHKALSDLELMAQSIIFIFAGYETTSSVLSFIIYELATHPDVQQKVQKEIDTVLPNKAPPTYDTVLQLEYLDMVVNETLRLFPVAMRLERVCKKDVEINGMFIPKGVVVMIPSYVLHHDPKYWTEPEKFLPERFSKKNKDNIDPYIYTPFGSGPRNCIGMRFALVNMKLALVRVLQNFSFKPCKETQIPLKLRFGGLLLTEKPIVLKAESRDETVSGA
Chain of Cytochrome P450 3A4 (Homo sapiens) (P08684 whole entry, looked up): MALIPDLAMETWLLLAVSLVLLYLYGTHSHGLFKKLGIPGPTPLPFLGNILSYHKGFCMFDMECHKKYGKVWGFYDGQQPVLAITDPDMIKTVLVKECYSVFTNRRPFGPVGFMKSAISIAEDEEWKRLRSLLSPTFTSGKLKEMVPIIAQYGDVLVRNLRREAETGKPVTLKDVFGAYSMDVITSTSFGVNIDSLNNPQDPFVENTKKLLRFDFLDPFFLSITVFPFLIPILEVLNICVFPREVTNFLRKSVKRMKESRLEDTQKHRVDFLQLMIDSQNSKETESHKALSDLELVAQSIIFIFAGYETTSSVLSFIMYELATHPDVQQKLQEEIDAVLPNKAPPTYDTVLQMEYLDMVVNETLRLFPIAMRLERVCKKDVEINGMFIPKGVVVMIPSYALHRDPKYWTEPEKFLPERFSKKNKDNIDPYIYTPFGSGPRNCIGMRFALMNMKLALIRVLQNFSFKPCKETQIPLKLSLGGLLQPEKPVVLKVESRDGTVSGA

In the case of `CC(=O)OC/C=C(\C)CCC=C(C)C`, the compound was classed as inactive in [1], in [2], in experiment [3], in [4], in [5] and in experiment [6]. The result in experiment [7], in experiment [8] and in experiment [9] was inactive.
Regarding `NC(=O)Cn1c(=O)cc(CCN2CCN(c3nccc4sccc34)CC2)c2ccc(F)cc21`, the AC50 in experiment [1] is 65.4 µM (active); in [2], 5.56 µM (active); in experiment [3], 65.2 µM (active). Moreover, the compound was classed as inactive in experiment [4], in [5], in experiment [6], in experiment [7] and in experiment [8].
For the compound `Cc1nc(-c2ccc3c(c2)CCN(CCC2CCC(NC(=O)/C=C/c4ccc(F)cc4)CC2)CC3)no1` (stereo not given), the call in experiment [1], in [2], in experiment [3], in [4], in experiment [5] and in experiment [6] was inactive. Also, the call in experiment [7] and in experiment [8] was inactive.
For the compound `O=C(OCCCCCOC(=O)c1ccccc1)c1ccccc1`, the AC50 in [1] was 1.94 µM (active); in [3], 1.38 µM (active); in [4], 2.17 µM (active); in [7], 2.31 µM (active). For the same compound, the compound was called inactive in experiment [2], in experiment [5], in [6], in [8] and in [9].
With `CC(C)c1ccc(C(=O)N=C(N)N)cc1S(C)(=O)=O`, the AC50 in [1] is 0.297 µM (active); in experiment [2] it was 9.24 µM (active); in experiment [3] it was 0.545 µM (active); in experiment [4] it was 0.69 µM (active); in experiment [5] it was 0.337 µM (active); in [7], 0.74 µM (active). Besides, the outcome in [6] and in experiment [8] was inactive.
Turning to `CCCCCCCCCCCCCCCCCC(=O)O`, the compound was called inactive in experiment [1], in experiment [2], in [3], in experiment [4], in [5] and in experiment [6]. Besides, the outcome in experiment [7] and in experiment [8] was inactive.
With `CCCCCCC(=O)OCC`, the outcome in experiment [1], in [2], in experiment [3], in experiment [4], in experiment [5] and in [6] was inactive. The compound was classed as inactive in experiment [7], in experiment [8], in [9] and in experiment [10].
Take `Cc1oc(-c2ccccc2)nc1CCOc1cccc2c1ccn2CCC(=O)O`: the AC50 in experiment [1] was 85.9 µM (active); in experiment [2], 80.1 µM (active); in [3], 79.2 µM (active); in [5] it was 4.76 µM (active); in experiment [6] it was 9.92 µM (active); in experiment [7] it was 11.4 µM (active). The results for the AC50 in [9] and in [10] were 87.6 µM (active) and 85.2 µM (active), respectively. Besides, the result in experiment [4] and in experiment [8] was inactive.
As to `COc1cc(C=O)ccc1O`, the result in [1], in [2], in experiment [3], in [4], in experiment [5] and in [6] was inactive. The call in experiment [7], in experiment [8], in experiment [9] and in [10] was inactive.
With `Cc1cc(NC(=O)C(=O)O)cc(C)c1Oc1ccc(O)c2c1CCC2`, the AC50 in [1] was 0.00589 µM (active); in experiment [2] it was 13.8 µM (active); in [7], 0.0522 µM (active); in [8], 0.0973 µM (active); in [9], 0.0279 µM (active). Also, the compound was called inactive in [3], in experiment [4], in [5] and in experiment [6].
Regarding `COc1cc(-c2nc(NC(=O)c3cc4cc(C)cc(C)c4n3CC(=O)O)sc2CCC2CCCCC2)c(OC)cc1Cl`, the AC50 in experiment [1] is 8.34 µM (active); in [2] it was 7.45 µM (active); in experiment [3] it was 10.9 µM (active); in experiment [4] it was 29.1 µM (active); in experiment [5] it was 42.2 µM (active); in experiment [6], 19.8 µM (active). Moreover, the AC50 in experiment [7] was 7.24 µM (active); in [8] it was 9.6 µM (active); in [9] it was 4.12 µM (active); in experiment [10], 6.57 µM (active).
For `CCCCCC(=O)O`, the compound was called inactive in [1], in [2], in experiment [3], in experiment [4], in experiment [5] and in [6]. Moreover, the compound was called inactive in experiment [7], in [8], in experiment [9] and in experiment [10].
With `CC=Cc1ccc(O)c(OC)c1`, the outcome in experiment [1], in [2], in [3], in experiment [4], in experiment [5] and in [6] was inactive. Moreover, the compound was called inactive in experiment [7], in [8] and in experiment [9].
`CCNc1cccc(C)c1`: the call in experiment [1], in experiment [2], in experiment [3], in experiment [4], in [5] and in [6] was inactive. Also, the outcome in [7], in experiment [8] and in [9] was inactive.
`Cc1cccc(C)c1O`: the outcome in experiment [1], in [2], in experiment [3], in [4], in experiment [5] and in [6] was inactive. For the same compound, the result in experiment [7], in experiment [8] and in [9] was inactive.
For the compound `C[Si]1(C)O[Si](C)(C)O[Si](C)(C)O[Si](C)(C)O1`, the result in experiment [1], in experiment [2], in [3], in experiment [4], in experiment [5] and in experiment [6] was inactive. For the same compound, the result in experiment [7], in experiment [8] and in experiment [9] was inactive.
For the compound `COc1cc(S(=O)(=O)O)c(C)cc1N=Nc1c(O)ccc2cc(S(=O)(=O)O)ccc12`, the result in [1], in experiment [2], in experiment [3], in experiment [4], in experiment [5] and in [6] was inactive. The compound was classed as inactive in [7], in experiment [8], in [9] and in experiment [10].
In the case of `CCOC(=O)CCC(=O)OCC`, the compound was classed as inactive in experiment [1], in experiment [2], in experiment [3], in [4], in [5] and in [6]. Also, the compound was classed as inactive in [7], in experiment [8], in experiment [9] and in experiment [10].
With `NCC1(Cc2noc(=O)[nH]2)CCCCC1`, the call in experiment [1], in experiment [2], in experiment [3], in experiment [4], in experiment [5] and in [6] was inactive. Also, the call in experiment [7], in experiment [8], in [9] and in [10] was inactive.
Take `O=[N+]([O-])C(CO)(CO)CO`: the call in experiment [1], in experiment [2], in experiment [3], in [4], in [5] and in experiment [6] was inactive. For the same compound, the compound was called inactive in experiment [7], in experiment [8], in experiment [9] and in [10].
As for `CCCCc1ccc2c(n1)[C@@H](c1ccc(OC)cc1C[C@H](C)C(=O)O)[C@H](C(=O)O)[C@H]2c1ccc2c(c1)OCO2`, the call in [1], in [2], in experiment [3], in [4], in experiment [5] and in experiment [6] was inactive. Further, the compound was classed as inactive in experiment [7], in [8], in experiment [9] and in experiment [10].
